Statin myotox sup – suppressors of statin myotoxicity in C2C12 myotubes, primary screen, cell-based, single point, plate reader; AID 602340, 2012; C2C12 myotubes + simvastatin, ATP luminescence, 48 h; scaled: DMSO 0, geranylgeraniol control 100; rescue of ATP level, % at 7.49 µM; 330,000 tested, 0.78% active;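 active = mean ATP rescue above about 67%, or every replicate alone reaching that limit, limit read from the data, passing the limit was not always enough; inconclusive = no clear call, values can overlap the other calls; inactive = mean under the limit and some replicate under it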;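 also: myotubes were challenged with 10 µM simvastatin during compound exposure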
DENV2 CPE rescue – inhibitors of DENV2 cytopathic effect, primary screen, cell-based, plate reader, single concentration | DENV2-infected cells, cytopathic effect rescue | CPE inhibition, % at 9.99 µM | 350,000 tested, 1.7% active | AID 651640, 2012; in the data active = CPE inhibition above about 20%, passing the limit was not always enough; inconclusive = no clear call, values can overlap the other calls; tested in BHK-21 cells;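 also: 0% = median of neutral control wells and 100% = median of positive control wells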
PvdQ acylase – P. aeruginosa PvdQ acylase inhibitors, primary screen, biochemical, fluorescence, plate reader and imaging, single point | PvdQ acylase [Pseudomonas aeruginosa LESB58] | purified PvdQ acylase | inhibition, % at 10 µM | 340,000 tested, 0.063% active; in the data active = inhibition above about 30%, passing the limit was not always enough; inconclusive = no clear call, values can overlap the other calls;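 also: 0% = vehicle neutral wells and 100% = reference inhibitor wells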
miR122 inh – miR-122 Renilla sensor signal increase in Huh7, primary screen, miR-122 inhibitor project, cell-based, single point, plate reader. activation (reporter increase), % at 12.5 µM. 340,000 tested, 0.3% active. Huh7 miR-122 Renilla luciferase sensor, 48 h; neutral wells = 0, positive control = 100;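 active = mean replicate activation score at least 90 and every replicate individually at or above 90; inconclusive = only one of the two criteria met; inactive = neither criterion met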;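 also: higher luciferase means less miR-122 activity so hits act as miR-122 inhibitors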
PGC1a acetyl inh – inhibitors of PGC1a acetylation signal, primary screen, cell-based, U2OS, AlphaScreen, inhibitor mode; 350,000 tested, 0.17% active; AlphaScreen anti-acetyl-lysine; with virally co-expressed GCN5 acetyltransferase; inhibition, % at 15.6 µM;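 active = every replicate shows inhibition of at least 40%; inconclusive = mean inhibition at least 40% but some replicate below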;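 also: 0% = neutral control wells and 100% = positive control wells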
An asterisk follows results filed as active; u = inconclusive; x = no result shown; [ ] = dose if it differs, or a comment. Rows were chosen to be rich in hits. Some 2.2% of all compounds tested hit in one or more screens of this group.

SMILES | Statin myotox sup | DENV2 CPE rescue | PvdQ acylase | miR122 inh | PGC1a acetyl inh
COC(=O)C1=C(c2ccc(Cl)c(C(F)(F)F)c2)C[C@@H]2CC[C@H]1N2C(=O)NCc1cc(C)oc1C(F)(F)F | -25 | 25* | -1 | -8 | 4
CN(C)CC#Cc1ccc([C@H]2[C@@H](CO)N3CCCCN(C(=O)Cc4ccccn4)C[C@H]23)cc1 | x | 30* | x | 4[16.7 µM] | -2
O=C(O)[C@H]1[C@H](CO)[C@H]2Cn3c(ccc(-c4ccncc4)c3=O)[C@@H]1N2C(=O)C1CC1 | -9 | x | x | x | x
CC/C=C/CC(=O)N[C@@H](c1ccccc1)[C@@H](O)C(=O)O[C@H]1C[C@@]2(O)[C@@H](OC(=O)c3ccccc3)C3[C@](C)(C(=O)[C@H](OC(C)=O)C(=C1C)C2(C)C)[C@@H](O)C[C@H]1OC[C@@]31OC(C)=O (stereo partly specified) | -5 | 28* | -1 | -1 | -9
CCCC#Cc1ccc([C@H]2[C@H]3CN(C(=O)Cc4ccccn4)CCCCN3[C@H]2CO)cc1 | x | 21* | x | 0[16.7 µM] | -5
C=CC1CN2CCC1CC2c1[nH]c2ccccc2c1CCO (stereo unspecified) | x | x | 9 | x | x
CC#CP(=O)(OC)C(O)(CF)c1ccccc1 (stereo unspecified) | 105* | 1 | -2 | -2 | 11
Cc1c(C(=O)O)cc(-c2ccccc2)n1Cc1ccccc1 | 1 | 2 | 2 | x | -9
CC(C)(C)n1cc(C(=O)c2ccccc2)cc1-c1ccccc1 | -3 | 36* | -9 | x | x
Cc1ccc(N)c(C)c1 | 8 | 82* | -2 | 2 | 4
C=CCOC(=O)C1=C(C)OC(N)=C(C(=O)OCC)C12C(=O)N(CC(N)=O)c1ccccc12 (stereo unspecified) | 3 | x | -14 | -3 | -11
COC(=O)[C@@H]1[C@@H](CO)[C@@H]2Cn3c(ccc(-c4ccccc4)c3=O)[C@H]1N2C(=O)c1ccccc1F | -8 | x | x | -2[16.7 µM] | x
CCC(C)c1cnc(CC(C)C)c(=O)n1O (stereo unspecified) | -13 | 59* | x | 1 | 6
CN1C2CCC1/C(=C/c1ccccn1)C(=O)/C2=C\c1ccccn1 | x | -38 | 1 | -19 | 78*
Cc1cccc(-n2c(/C=C/c3ccc([N+](=O)[O-])o3)nc3ccccc3c2=O)c1 | x | -2 | -5 | 4 | x
Cc1ccccc1N | 2 | -19 | 0 | -4 | -10
Cn1cc(CCC(=O)N2CCC3(CC2)OCCO3)c2ccccc21 | 112* | x | -7 | -3 | 2
CN(C)CC#Cc1ccc([C@@H]2[C@@H](CO)N3CCCCN(C(=O)Cc4ccccn4)C[C@H]23)cc1 | x | -6 | x | 4[16.7 µM] | 5
COc1ccc(C[C@H]2NC[C@H](O)[C@H]2OC(C)=O)cc1 | 79* | -12 | 4 | -13 | 90*
CN1CCN(C(=O)CN=[N+]=[N-])CC1 | x | 1 | x | x | 5
CN(C)CC#Cc1ccc([C@@H]2[C@@H](CO)N3CCCCN(C(=O)Cc4ccccn4)C[C@@H]23)cc1 | x | -12 | x | -6[16.7 µM] | 2
C=CCc1ccc2c(c1)OCO2 | x | 93* | x | x | x
COC(=O)[C@H]1[C@H](CO)[C@H]2Cn3c(ccc(-c4ccccc4F)c3=O)[C@@H]1N2Cc1cccnc1 | 20 | -6 | x | 7[16.7 µM] | x
O=C(Cc1ccccn1)N1CCCCN2[C@H](C1)[C@@H](c1ccc(-c3ccccc3)cc1)[C@@H]2CO | x | 21* | x | 1[16.7 µM] | 9
COc1ccc(C2=NCc3nnc(C)n3-c3ccc(Cl)cc32)cc1Cl | 98* | x | -12 | -6 | -2
SMILES | Statin myotox sup | DENV2 CPE rescue | PvdQ acylase | miR122 inh | PGC1a acetyl inh
COC(=O)C1=C(c2ccc(OC)c(OC)c2)C[C@@H]2CC[C@H]1N2C(=O)NCCO | -5 | u | 6 | 1 | -19
O=C(Cc1cccnc1)N1CCCCN2[C@H](C1)[C@H](c1ccc(/C=C/c3ccccc3)cc1)[C@@H]2CO | x | 0 | x | 18[16.7 µM] | 0
O=C(NC[C@H]1CC[C@@H]2NC[C@@H]2O1)C1CCCC1 | x | u | x | x | 2
O=C(Cc1ccccn1)N1CCCCN2[C@H](CO)[C@H](c3ccc(-c4ccccc4F)cc3)[C@H]2C1 | 14 | -8 | x | 8[16.7 µM] | 6
CC(C)(Cl)[N+](=O)[O-] | 6 | 130* | -12 | 0 | -18
Cc1ccccc1CS(=O)(=O)Cc1ccc(C(=O)N2CCC3(CC2)OCCO3)o1 | x | 0 | -10 | x | x
C/C=C/c1ccc2c(c1)OCO2 | 3 | 20* | -10 | -5 | -7
C/C=C/c1ccc([C@@H]2[C@H]3CN(C(=O)Cc4ccncc4)CCCCN3[C@H]2CO)cc1 | -19 | 82* | x | 31[16.7 µM] | 1
COC(=O)[C@@H]1[C@@H](CO)[C@@H]2Cn3c(ccc(-c4cccc(C(=O)N(C)C)c4)c3=O)[C@H]1N2CC1CC1 | x | -13 | x | x | x
CCC(C)C(=O)N[C@@H](c1ccccc1)[C@@H](O)C(=O)O[C@H]1C[C@@]2(O)[C@@H](OC(=O)c3ccccc3)C3[C@](C)(C(=O)[C@H](OC(C)=O)C(=C1C)C2(C)C)[C@@H](O)C[C@H]1OC[C@@]31OC(C)=O (stereo partly specified) | -12 | -14 | -16 | -6 | -17
N#Cc1cccc(-c2ccc([C@H]3[C@@H](CO)N4CCCCN(C(=O)Cc5ccccc5)C[C@H]34)cc2)c1 | x | 27* | x | -13[16.7 µM] | -9
CC1=CC(=C2C(=O)NC(=S)NC2=O)C=C(C(F)(F)F)N1Cc1ccccc1 | x | 2 | -17 | x | 88*
C/C=C/c1ccc([C@@H]2[C@@H](CO)N3CCCCN(C(=O)Cc4ccncc4)C[C@@H]23)cc1 | -13 | u | x | 8[16.7 µM] | 4
COC(=O)C1=C(c2ccc(F)cc2OCc2ccccc2)C[C@@H]2CC[C@H]1N2C(=O)NCc1ccccc1 | 4 | 68* | -20 | x | x
N#Cc1cccc(-c2ccc([C@H]3[C@H](CO)N4CCCCN(C(=O)Cc5ccncc5)C[C@@H]34)cc2)c1 | x | -13 | x | 10[16.7 µM] | -7
CC[C@H]1C=C(C(=O)N[C@@]2(C(=O)O)C[C@H]2CC)[C@H]2CCC(=O)[C@H]2C1 | x | 2 | x | x | -8
O=C(Cc1cccnc1)N1CCCCN2[C@H](C1)[C@H](c1ccc(C#CC3(O)CCCC3)cc1)[C@@H]2CO | 14 | 25* | x | 7[16.7 µM] | 5
CC(=O)OCC12CC(OC(=O)CC(C)C)C(C)=CC1OC1C(O)C(OC(C)=O)C2(C)C12CO2 (stereo unspecified) | x | -37 | -17 | -4 | 74*
O=S(=O)(NC1CCCCCCC1)OCC(Cl)(Cl)Cl | -4 | 34* | -4 | 10 | -7
COC(=O)C1=C(c2ccc(OC)c(OC)c2)C[C@@H]2CC[C@H]1N2C(=O)NCCOc1ccc(OC)cc1 | 121* | 7 | -15 | 1 | 2

High-throughput results (PubChem BioAssay)
